# TDP1 cell noCPT – qHTS for Inhibitors of human tyrosyl-DNA phosphodiesterase 1 (TDP1): qHTS in cells in absence of CPT. DT40 Tdp1-/- hTDP1 cells, no CPT, ATP luminescence, 48 h. Potency, µM (titrated, usually from 46.2 µM), inactives show top-dose activity change, negative = growth inhibition, usual class: inhibitors. hit rate 15% among 420,000; note: nearly all actives have a fitted effect of over 55% in size
#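 Chicken DT40 Tdp1-/- cells stably complemented with human TDP1 were seeded at 400 cells/well with DMSO in place of 20 nM camptothecin. After compound pinning, cells grew at least 48 hr at 37 °C; viability read by CellTiter-Glo luminescence.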
# DT40 TDP1 CPT – qHTS for Inhibitors of human tyrosyl-DNA phosphodiesterase 1 (TDP1): qHTS in cells in presence of CPT | hit rate 12% among 420,000 | chicken DT40 Tdp1-/-;hTDP1 cells + 20 nM CPT, ATP luminescence, 48 h | Potency, µM (highest dose often 46.2 µM), without a hit: at the highest dose activity change, negative = growth inhibition, most hits filed as inhibitors | AID 686979, 2013; note: nearly all actives have a fitted effect of over 55% in size
#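 Chicken DT40 Tdp1-/- cells stably complemented with human TDP1 were seeded at 400 cells/well in medium containing 20 nM camptothecin, exposed to pin-transferred compounds, and grown at 37 °C for at least 48 hr. Viability was read as ATP luminescence.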
# KB-3-1 cytotox – qHTS assay for MDR1-selective chemotherapeutics: Primary screen using the parental adenocarcinoma cell KB-3-1. KB-3-1 viability, CellTiter-Glo ATP luminescence, 72 h. Potency, µM (highest dose often 46.1 µM), actives largely listed as cytotoxic. hit rate 1.4% among 400,000. AID 1347075, 2019; note: nearly all actives have a fitted effect of over 60% in size
#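 Here the drug-naive KB-3-1 line serves as comparator for MDR sub-line selectivity; cells received compound titrations, 72 h at 37 °C, then CellTiter-Glo readout.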
# KB-V1 MDR tox – qHTS assay for MDR1-selective chemotherapeutics: Primary screen using the drug-selected MDR subline cells KB-V1 | KB-V1 MDR cells viability, CellTiter-Glo, 72 h | Potency, µM (series often up to 46.1 µM), actives largely listed as cytotoxic | hit rate 3.4% among 400,000; note: nearly all actives have a fitted effect of over 60% in size
#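 In this primary screen, KB-V1 cells overexpressing P-gp are incubated with library compounds (lowest to highest concentration) for 72 h at 37 degrees C before a luminescent ATP viability read.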
# HT1080 IDH1KD tx – qHTS for induction of synthetic lethality in tumor cells producing 2HG: qHTS for the HT-1080-IDH1KD cell line | Potency, µM (titrated, usually from 46.1 µM), without a hit: top-dose activity, negative = toxicity, most hits filed as cytotoxic | AID 686971, 2013 | HT-1080 IDH1 knockdown viability, ATP luminescence, 48 h | hit rate 2% among 360,000;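 note: 0% = DMSO wells and -100% = cell-free medium wells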
#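 IDH1KD HT-1080 cells, 750/well, RPMI + 5% FBS; compound pinned after 2 h settling; 48 h, 37 °C; CellTiter-Glo luminescence; % activity normalised to DMSO and no-cell wells; curves fitted, classed by r2 and efficacy.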
# HT1080NT lethal – qHTS for induction of synthetic lethality in tumor cells producing 2HG: qHTS for the HT-1080-NT fibrosarcoma cell line; hit rate 1.6% among 360,000; AID 686970, 2013; Potency, µM (highest dose often 46.1 µM), for inactives: top-dose activity, negative = less viability, hits mostly cytotoxic; HT-1080-NT fibrosarcoma viability, CellTiter-Glo ATP luminescence, 48 h;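 note: NT is the 2HG producing partner of a matched IDH1 knockdown line; 0% = DMSO-treated cells and -100% = media-only wells without cells; nearly all actives have a fitted effect of over 55% in size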
#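 Viability of the 2HG-overproducing fibrosarcoma line after 48 hours of compound exposure at 37 degrees C was determined by luminescence with CellTiter-Glo, and concentration-effect curves were then fitted and categorized.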
# An asterisk follows results filed as active; i = inactive; u = inconclusive; x = not tested or not shown; ! = not confirmed by another sample. An excerpt weighted towards active compounds, which were near 19% of everything screened. Calls come from the whole dose curve; as a rule, active = well fitted curve in the direction sought with a large enough effect; inconclusive = small, poorly fitted or top-dose-only effect, or another doubt; inactive = no such curve, though single readings can be large; an effect the other way counts as inactive or inconclusive. Unless noted, % is set by controls: 0 for no effect and ±100 for the full control effect; potency is the fitted concentration of half-maximal effect.
SMILES,TDP1 cell noCPT,DT40 TDP1 CPT,KB-3-1 cytotox,KB-V1 MDR tox,HT1080 IDH1KD tx,HT1080NT lethal
CCc1nnc(NC(=O)c2cc(=O)c3cc(C)ccc3o2)s1,-19.7%,-14.1%,u,i,x,x
Cc1cccc(C(O)c2ncc(-c3ccccc3)[nH]2)c1C (centres undefined),-22.7%,18.4µM*,i,i,-1.2%,0.9%
CS(=O)(=O)N1CCC2(CC1)CN(C(=O)Nc1cccc(F)c1)C2,-25.2%,-6.0%,x,x,x,x
CN1CCC(=O)N([C@H](CSc2ccccc2)c2ccccc2)CC1,17.8µM*!,u,i,u,-2.7%,-0.3%
CCOC(=O)c1ccc(NC(=O)Cn2cc3c(n2)CCC(C)C3)cc1 (centres undefined),-8.7%,-1.3%,i,i,-3.7%,5.5%
COc1ccc(C(C)=O)cc1CSc1nc(Nc2ccc(F)c(F)c2)c2ccccc2n1,23.1µM*,u,x,x,x,x
CCOC(=O)c1c(C)n(C)c2ccc(OC(=O)c3ccc(N4C(=O)CCC4=O)cc3)cc12,-25.5%,u,i,i,2.8%,1.5%
C=CCOc1c(Br)cc(/C=C2\SC(=Nc3ccccc3)NC2=O)cc1OC,20.6µM*,u,i,i,-23.9%,-17.0%
ClC(Cl)(c1nnnn1-c1ccccc1)c1nnnn1-c1ccccc1,2.59µM*,1.3µM*,i,i,6.51µM*,u
CN(C)CCCNc1cc(C(C)(C)C)nc2c(-c3ccccc3)cnn12,16.4µM*,u,i,i,u,20.6µM*
Cc1c(CN(C)C(=O)C2CCC(=O)N(Cc3ccccc3F)C2)[nH]c2ccccc12 (centres undefined),-28.5%,-27.6%,i,i,-7.4%,-10.2%
CC1=C(CC(=O)c2ccccc2)C(=O)c2ccccc2C1=O,11.6µM*,8.2µM*,u,10.3µM*,u,u
CCOC(=O)C1=C(C)Nc2ccccc2N=C1NC(=O)c1oc2ccccc2c1COC,16.4µM*,20.6µM*,i,u,-16.8%,-9.4%
CC1=CC(C)(C)N(C(=O)CCl)c2cc(C)ccc21,-24.3%,-23.2%,i,i,-4.2%,-12.1%
CCN(CC)S(=O)(=O)c1ccc(N2CCCC2)c(NC(=O)c2ccccc2OC)c1,14.6µM*,u,i,i,-6.4%,-1.7%
Cc1ccc2c(c1)N(C)/C(=C/c1cccc[n+]1C)S2,0.517µM*,3.66µM*,0.92µM*,i,10.3µM*,20.6µM*
Cc1ccc(-c2nnc(N3CCOCC3)c3ccccc23)cc1S(=O)(=O)N(C)C,-12.7%,-23.9%,i,i,17.3%,20.9%
CCC(=O)NC(c1ccc(C)cc1)c1ccc2cccnc2c1O (centres undefined),4.61µM*,4.11µM*,u,u,u,-29.7%
Cc1ccc(C)c(NC(=O)c2cnc(N3CCCC3)nc2C)c1,u,-23.1%,i,i,x,x
CN(NC(=O)c1cccc(Cl)c1)c1nc(-c2ccccc2)nnc1C(F)(F)F,11.6µM*,18.4µM*,23.1µM*,u,-24.9%,-20.9%
COc1cc(NC(=O)CCl)ccc(=O)c1,18.4µM*,13µM*,i,u,23.1µM*,20.6µM*
N#Cc1cnn2c(-c3cccc(C(F)(F)F)c3)ccnc12,-27.2%,6.8%,i,i,-0.1%,1.0%
CCN(CC)S(=O)(=O)c1cc(-c2nn(C)c(=O)c3ccccc23)ccc1C,16.4µM*,23.1µM*,i,i,-19.8%,-13.8%
O=C(CN1C(=O)NC2(CCCc3ccccc32)C1=O)N1CCc2ccccc2C1 (centres undefined),20.6µM*,u,i,i,-4.8%,-2.4%
COC(=O)N/N=C/c1cccc(OCCSc2ccc(Cl)cc2)c1,u,u,i,i,u,u
SMILES,TDP1 cell noCPT,DT40 TDP1 CPT,KB-3-1 cytotox,KB-V1 MDR tox,HT1080 IDH1KD tx,HT1080NT lethal
CS(=O)(=O)N1CCC(C(=O)Nc2cccc(Br)c2)CC1,1.3%,5.9%,i,i,2.6%,5.1%
CCOc1ccccc1NC(=O)Cn1c(=O)n(-c2ccccc2)c(=O)c2c1c1cc(C)ccc1n2C,4.8%,1.9%,i,i,x,x
CN1CCN(CC(=O)Nc2nnc(-c3cccs3)s2)CC1,0.4%,0.6%,i,i,-0.5%,-0.5%
COc1ccc(CC2(CO)CCN(Cc3cnn(-c4ccccc4)c3)CC2)cc1,u,u,i,i,u,u
COc1cc2c(cc1NC(=O)COC(=O)[C@@H](NC(=O)c1ccccc1F)C(C)C)oc1ccccc12,20.6µM*,u,i,16.4µM*,9.4%,3.6%
O=C(/C=C/c1ccc(Cl)c(Cl)c1)NC1=NCCS1,-12.6%,-23.0%,i,i,0.0%,1.5%
Cc1ccc(OC(=O)CSc2nnc(CNC(=O)c3ccccc3)o2)cc1,-9.2%,-5.5%,i,u,x,x
Cc1cccc(-n2ncc3c(Nc4ccc(C)c(Cl)c4)ncnc32)c1,18.4µM*,18.4µM*,i,i,x,x
